High-throughput results (PubChem BioAssay)
Compounds with a hit are over-represented: about 2% of the library has one in this group of screens.
Hsp70 activator: Hsp70 transcriptional activators, primary screen, cell-based, HeLa, Hsp70 promoter luciferase, luminescence, 10 µM | HeLa Hsp70 promoter luciferase reporter; scaled: vehicle 0, proteasome-inhibitor control 100% | activation, % at 10 µM | hit rate 0.04% among 200,000;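 active = activation above the mean across all tested compounds plus 3 SD, cutoff set per campaign, cut at about 5.5% in these data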;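 also: 100% = MG132 at 30 µM as the positive control and 0% = DMSO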
Efa HMGR inh: inhibitors of E. faecalis class II HMGR, primary screen, biochemical, Enterococcus faecalis | HMG-CoA reductase (Enterococcus faecalis, mvaE) | purified E. faecalis HMGR, NADPH absorbance 340 nm kinetic | inhibition, % at 10 µM | hit rate 0.41% among 190,000 | AID 1066, 2008;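 active = inhibition above a set limit, the median over all tested compounds plus 3 SD, cut at about 9.5% in these data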;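 also: enzyme runs in reverse so mevalonate oxidation gives rising NADPH absorbance; 0% = complete reaction with DMSO and 100% = background rate lacking mevalonate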
Arbovirus anti: antivirals against arbovirus infection, primary screen, cell-based, full library, 10K replicate subset | hit rate 0.37% among 200,000 | arbovirus infection cell-based antiviral screen | inhibition, % at 10 µM; in the data active = inhibition above about 30%
Wee1 stabilizer: Wee1 degradation inhibitors, primary screen, cell-based, HeLa, Wee1K328M-luciferase, luminescence; HeLa Luc-Wee1K328M stability; 100% = proteasome inhibitor MG132 effect; Wee1-like protein kinase (Homo sapiens), P30291; AID 1321, 2008; reporter increase, % at 5 µM; hit rate 1.2% among 220,000;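 active = activation above the mean of all tested compounds plus 3 SD, set per screening run, cut at about 8.8% in these data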;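 also: cells exposed to compound for 20 h before luminescence read; 0% = DMSO alone and 100% = MG132 at 30 µM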
PKD1 inh: inhibitors of human PKD1 kinase, biochemical, fluorescence polarization. Serine/threonine-protein kinase D1 (Homo sapiens), Q15139. PKD1 kinase fluorescence polarization assay. inhibition, % (concentration not given with the values). hit rate 0.056% among 200,000. AID 797, 2007; in the data active = inhibition above about 50%
Target sequence (Q15139 whole entry, looked up): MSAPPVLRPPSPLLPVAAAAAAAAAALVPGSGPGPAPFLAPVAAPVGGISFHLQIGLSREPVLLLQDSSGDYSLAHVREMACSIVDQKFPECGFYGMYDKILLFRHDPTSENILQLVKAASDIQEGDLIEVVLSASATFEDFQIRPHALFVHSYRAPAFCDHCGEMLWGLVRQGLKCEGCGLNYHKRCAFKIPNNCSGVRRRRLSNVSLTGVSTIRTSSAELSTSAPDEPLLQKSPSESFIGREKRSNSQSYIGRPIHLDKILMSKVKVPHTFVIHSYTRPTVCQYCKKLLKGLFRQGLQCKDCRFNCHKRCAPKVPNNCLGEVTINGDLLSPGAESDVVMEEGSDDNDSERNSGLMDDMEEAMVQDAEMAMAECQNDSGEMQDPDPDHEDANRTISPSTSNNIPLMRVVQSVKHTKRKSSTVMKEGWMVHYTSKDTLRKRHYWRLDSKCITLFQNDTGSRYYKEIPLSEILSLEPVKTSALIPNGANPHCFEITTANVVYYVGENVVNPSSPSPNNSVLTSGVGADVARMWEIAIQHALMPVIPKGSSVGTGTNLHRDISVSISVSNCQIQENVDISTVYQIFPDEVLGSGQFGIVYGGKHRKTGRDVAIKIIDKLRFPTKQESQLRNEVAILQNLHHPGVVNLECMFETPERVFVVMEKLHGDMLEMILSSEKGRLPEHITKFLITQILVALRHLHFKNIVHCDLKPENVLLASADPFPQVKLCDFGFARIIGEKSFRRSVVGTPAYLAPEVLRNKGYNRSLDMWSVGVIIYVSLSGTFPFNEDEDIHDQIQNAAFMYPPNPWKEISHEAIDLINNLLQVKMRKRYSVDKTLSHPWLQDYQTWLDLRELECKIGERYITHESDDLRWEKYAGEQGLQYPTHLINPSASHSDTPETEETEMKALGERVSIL
* marks the source's active call; other numbers are inactive results; . = no result given.

SMILES	Hsp70 activator	Efa HMGR inh	Arbovirus anti	Wee1 stabilizer	PKD1 inh
COc1ccc(/C=N/c2c(-c3ccco3)nc3ccccn23)cc1OC	0	0	-9	9.0*	5
CC(=O)c1ccc(Nc2cc(C)nc3ccccc23)cc1	0	0	-19	6	-2
COc1ccc(NC(=O)c2oc3ccccc3c2NC(=O)C2CC2)cc1	0	11*	0	-1	-3
CC(=O)NC1(C(F)(F)F)C(=O)Nc2c1c(=O)[nH]c(=O)n2CCc1ccccc1 (configuration not stated)	.	.	.	2	.
C/C(CC(=O)NC(C)(C)C)=N\NC(=O)COc1ccc(C)cc1Br	-1	-4	-2	9.5*	-11
O=C(C1=C(O)C(=O)N(Cc2cccnc2)C1c1ccccn1)c1cccs1 (configuration not stated)	0	-2	16	-3	0
COc1cccc(OC)c1C(=O)NC(C)C12CC3CC(CC(C3)C1)C2 (configuration not stated)	0	-10	43*	4	4
COc1cc(CC(NC(C)=O)C(=O)NC2CCN(c3nc(OC)nc(OC)n3)CC2)cc(OC)c1 (configuration not stated)	.	.	.	-1	.
CC(C)n1c(=S)[nH]c2ccccc2c1=O	0	-5	-6	0	1
CC12CN3CCN(CC(C3)/C1=N\NC(=O)Nc1cccc(Cl)c1)C2	0	-3	2	-1	-1
COCCn1c(-c2ccc(Cl)cc2)nc2c(c(=O)c3ccccc3n2C)c1=O	0	-4	-5	3	-4
CCC(C)NC(=O)CN1C(=O)NC2(CCc3ccccc3C2)C1=O (configuration not stated)	0	-2	3	4	2
CCCCN1C(=O)C(O)(CC(=O)c2c(C)n[nH]c2C)c2cc(Br)ccc21 (configuration not stated)	0	-2	-3	2	-2
CC(C)c1ccccc1NC(=O)COC(=O)c1c2c(nc3ccccc13)CCN(Cc1ccccc1)C2	0	-1	8	9.5*	-3
CC(=O)Nc1ccc(Cc2nc3ccccc3[nH]2)cc1	0	16*	-1	0	-4
O=C(NN=C1CCCC1)c1n[nH]c2c1CCC2	0	0	-2	11*	0
CCOC(=O)C1=C(N)n2c(s/c(=C\c3ccncc3)c2=O)=C(C(=O)OCC)C1c1ccncc1 (configuration not stated)	0	-2	-5	0	-7
O=C(C1CC1)N1CCCC(c2ccc(Cl)cc2)=N1	0	10*	8	6	-6
COc1ccc(Cl)cc1NC(=O)CN(c1ccccc1)S(=O)(=O)N(C)C	0	17*	-2	-1	3
N#C/C(=C(/O)COC(=O)c1ccc(O)cc1)c1nc2ccccc2[nH]1	.	.	.	8.9*	.
Cc1cccc(Cn2c(=O)n(Cc3ccco3)c(=O)c3ccccc32)c1	0	-1	2	10*	0
CCN(Cc1ccncc1)Cc1cn[nH]c1-c1cc(OC)c(OC)c(OC)c1	0	-1	5	1	6
Clc1ccc2nc(N3CCCCC3)sc2c1	0	1	3	11*	-7
COc1ccc(-c2csc(Nc3ccc(C)cn3)n2)cc1	0	2	7	9.6*	-1
O=C(CCCc1ccccc1)N1CCc2ccccc21	0	-9	9	9.8*	4
SMILES	Hsp70 activator	Efa HMGR inh	Arbovirus anti	Wee1 stabilizer	PKD1 inh
CCN1C(=O)/C(=C\C=C\c2ccccc2[N+](=O)[O-])SC1=S	0	18*	-9	-1	-3
COc1ccccc1NC(=O)Cn1nnc(-c2ccccc2NC(=O)c2cnccn2)n1	0	-3	2	1	-7
CCOC(=O)CSc1ccc(S(=O)(=O)N2CCC(C)CC2)cc1[N+](=O)[O-]	-1	4	3	2	2
COc1ccc(C(=O)Cc2cc(OC)c(OC)cc2C(=O)c2ccccc2F)cc1OC	0	-5	8	-1	-2
C#CCOCCOCCOCCNc1nc(N2CCN(C(=O)[C@H]([C@@H](C)CC)n3cc([C@@H](N)CC(C)C)nn3)CC2)nc(N2CCN(C(=O)[C@H](CCCCN)n3cc([C@@H](N)CO)nn3)CC2)n1	0	-8	2	9.2*	-3
Cc1ccc(CN2CCNC2=O)cc1	0	-4	12	-2	0
CCC(OC(=O)C1=Cc2ccccc2OC1)C(=O)NCc1ccco1 (configuration not stated)	0	12*	2	-1	2
Cn1c2ccccc2c(=O)c2c(=O)n(Cc3ccco3)c(-c3ccc(C(C)(C)C)cc3)nc21	.	.	.	-3	.
